Data from PubChem BioAssay (NCI).
Several values for one entry are separate records, joined by “and”; a condition that tells them apart may be missing. Equal entries are not always repeated. The panel holds about 79,000 compounds, 15% with a hit somewhere; the sample as a whole holds those more often. A structure can be active in one record and inactive in another. Activity calls are given as the source filed them. Cut-off read from the data, not from the text of the source: active = growth inhibition above about 70%; inactive = the rest.

Key:
[1] = NCI Yeast Anticancer Drug Screen. Data for the rad50 strain (AID 155);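 note: 0% = growth of vehicle-only cultures of the same strain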; details: S. cerevisiae rad50 strain growth inhibition, stronger effect = higher value
Outline: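 Readout: growth inhibition relative to vehicle-treated cultures. Compound exposure was carried out in a genetically defined yeast strain deficient in DNA damage repair.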

[2] = NCI Yeast Anticancer Drug Screen. Data for the mec2-1 strain (AID 157); details: S. cerevisiae mec2-1 strain, stronger effect = higher value
Outline: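 Growth inhibition is read against vehicle-treated controls after compound exposure of the mec2-1 yeast strain, which is defective in DNA damage repair or cell cycle control.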

[3] = NCI Yeast Anticancer Drug Screen. Data for the sgs1 mgt1 strain (AID 161);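 note: 0% = growth of cultures given vehicle only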; details: S. cerevisiae sgs1 mgt1 strain, stronger effect = higher value
Outline: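 This yeast growth screen uses a strain with defined DNA-repair lesions; compound-treated growth is compared with vehicle-treated growth.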

[4] = NCI Yeast Anticancer Drug Screen. Data for the cln2 rad14 strain (AID 165);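 note: 0% = growth equal to vehicle treated cultures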; details: S. cerevisiae cln2 rad14 strain, stronger effect = higher value
Outline: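 Growth inhibition, relative to vehicle-treated controls, is the read-out. The test organism is a yeast strain with defined genetic alterations, cln2 rad14.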

[5] = NCI Yeast Anticancer Drug Screen. Data for the bub3 strain (AID 167); details: S. cerevisiae bub3 mutant strain, stronger effect = higher value
Outline: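 Readout: yeast growth inhibition, expressed relative to vehicle-only wells. The test organism is a mutant strain from a panel with lesions in DNA repair or checkpoint genes.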

[6] = NCI Yeast Anticancer Drug Screen. Data for the mlh1 rad18 strain (AID 175); details: S. cerevisiae mlh1 rad18 strain growth inhibition, stronger effect = higher value
Outline: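 Cells of a genetically altered yeast strain, deficient in DNA damage repair, were treated with compound. Their growth was then compared with that of vehicle-treated cultures to give inhibition.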

[7] = at 5.0 µM (retest, dose inferred, filed as 0.5)
[8] = at 50.0 µM (retest, dose inferred, filed as 5.0)

SMILES	growth inhibition [1, 7]	growth inhibition [1, 8]	growth inhibition ([1]; at 50.0 µM)	growth inhibition [2, 7]	growth inhibition [2, 8]	growth inhibition ([2]; at 50.0 µM)	growth inhibition [3, 7]	growth inhibition [3, 8]	growth inhibition ([3]; at 50.0 µM)	growth inhibition [4, 7]	growth inhibition [4, 8]	growth inhibition ([4]; at 50.0 µM)	growth inhibition [5, 7]	growth inhibition [5, 8]	growth inhibition ([5]; at 50.0 µM)	growth inhibition [6, 7]	growth inhibition [6, 8]	growth inhibition ([6]; at 50.0 µM)
ClCCN(CCCl)CCN1c2ccccc2Sc2ccc3ccccc3c21	3% (inactive)	31% (inactive)	80% (active)	2% (inactive)	53% (inactive)	40% (inactive)	7% (inactive)	81% (active)	95.8% (active)	-7% (inactive)	18% (inactive)	70.9% (active)	-5% (inactive)	42% (inactive)	40.6% (inactive)	12% (inactive)	78% (active)	83.5% (active)
COc1cccc2c1cc([N+](=O)[O-])c1c(C(=O)O)cc3c(c12)OCO3	35% (inactive) and 54% (inactive)	95% (active) and 94% (active)	87.8% (active) and 91% (active)	4% (inactive) and 39% (inactive)	83% (active) and 93% (active)	85.7% (active) and 91.7% (active)	22% (inactive) and 61% (inactive)	94% (active) and 95% (active)	88.3% (active) and 88.7% (active)	-11% (inactive) and 19% (inactive)	62% (inactive) and 84% (active)	84.4% (active) and 86.8% (active)	18% (inactive) and 49% (inactive)	78% (active) and 93% (active)	89.8% (active) and 90.5% (active)	25% (inactive) and 71% (active)	90% (active) and 95% (active)	88.7% (active) and 79.7% (active)
O=C(C1C(c2ccccc2)N1C(c1ccccc1)c1ccccc1)C1C(c2ccccc2)N1C(c1ccccc1)c1ccccc1 (stereo not drawn)	-3% (inactive)	50% (inactive)	72.7% (active)	23% (inactive)	42% (inactive)	54% (inactive)	-3% (inactive)	77% (active)	58% (inactive)	-17% (inactive)	6% (inactive)	24% (inactive)	-14% (inactive)	56% (inactive)	63.9% (inactive)	7% (inactive)	80% (active)	90.2% (active)
S=C(SSC(=S)N1CCCCC1)N1CCCCC1	50% (inactive)	99% (active)	9.4% (inactive) and 16.8% (inactive)	55% (inactive)	99% (active)	13.6% (inactive) and 5.4% (inactive)	48% (inactive)	99% (active)	18.5% (inactive) and 12.8% (inactive)	55% (inactive)	99% (active)	24.9% (inactive) and 19.5% (inactive)	70% (active)	99% (active)	9.8% (inactive) and 4.25% (inactive)	34% (inactive)	99% (active)	54.8% (inactive) and 12.6% (inactive)
CCOP(=O)(OCC)Oc1ccc([N+](=O)[O-])cc1	8% (inactive)	-5% (inactive)	0.55% (inactive)	-10% (inactive)	-13% (inactive)	2.65% (inactive)	12% (inactive)	16% (inactive)	-7% (inactive)	6% (inactive)	7% (inactive)	38.7% (inactive)	-4% (inactive)	14% (inactive)	9.8% (inactive)	13% (inactive)	4% (inactive)	3.55% (inactive)
Cn1c2cccc(=O)c-2nc2ccccc21	-14% (inactive)	85% (active)	82.5% (active)	6% (inactive)	62% (inactive)	52.2% (inactive)	1% (inactive)	49% (inactive)	21.3% (inactive)	-22% (inactive)	34% (inactive)	-2.9% (inactive)	-12% (inactive)	56% (inactive)	41.9% (inactive)	9% (inactive)	77% (active)	60% (inactive)
C1CN([PH+](N2CC2)N2CC2)CCO1.C1CN([PH+](N2CC2)N2CC2)CCO1.[I][Pt][I]	0% (inactive)	9% (inactive)	36.8% (inactive)	2% (inactive)	5% (inactive)	23.7% (inactive)	1% (inactive)	5% (inactive)	52.2% (inactive)	4% (inactive)	1% (inactive)	17.9% (inactive)	1% (inactive)	15% (inactive)	96.5% (active)	1% (inactive)	7% (inactive)	6.4% (inactive)
Oc1ccc2ccccc2c1O	13% (inactive)	81% (active)	66.4% (inactive)	3% (inactive)	59% (inactive)	50.9% (inactive)	7% (inactive)	84% (active)	57.3% (inactive)	-5% (inactive)	30% (inactive)	34% (inactive)	32% (inactive)	90% (active)	70% (active)	20% (inactive)	92% (active)	86.2% (active)
COC1=CC(C)(C)C=C([Se][Se]C2=CC(C)(C)C=C(OC)C2=O)C1=O	82% (active)	79% (active)	83.5% (active)	83% (active)	76% (active)	88.9% (active)	86% (active)	87% (active)	83% (active)	77% (active)	75% (active)	68.5% (inactive)	71% (active)	61% (inactive)	64.7% (inactive)	81% (active)	79% (active)	85.5% (active)
O=c1[nH]cc(Cn2cnc3ncccc3c2=O)c(=O)[nH]1	-5% (inactive)	-4% (inactive)	6.4% (inactive)	-5% (inactive)	-5% (inactive)	7.55% (inactive)	-3% (inactive)	-1% (inactive)	-2.1% (inactive)	-3% (inactive)	-11% (inactive)	40.5% (inactive)	-4% (inactive)	-2% (inactive)	-18.2% (inactive)	-8% (inactive)	-5% (inactive)	-16.5% (inactive)
CCC[CH2][Sn]([CH2]CCC)([S]C1=NCCS1)[S]C1=NCCS1	96% (active)	96% (active)	90.7% (active)	97% (active)	97% (active)	90.7% (active)	97% (active)	97% (active)	90.9% (active)	95% (active)	95% (active)	89.7% (active)	95% (active)	95% (active)	88.3% (active)	96% (active)	96% (active)	86.5% (active)
